This assay has as its target Polyunsaturated fatty acid lipoxygenase ALOX12 (Homo sapiens) (UniProt P18054). The assay is described as follows: Confirmation qHTS Assay for Inhibitors of 12-hLO (12-human lipoxygenase). The following applies: purified 12-hLO, xylenol orange absorbance; active compounds read low. The source says: Assay Provider: Holman, T.R., University of California, Santa Cruz Screening Center PI: Austin, Christopher P. Screening Center: NIH Chemical Genomics Center Human lipoxygenase 12hLO is a member of the closely related lipoxygenase family of enzymes which catalyze the site-specific oxidation of arachidonic acid to various hormone precursor molecules and as such is a candidate for drug development in a variety of disease areas, such as cancer and inflammation. Inhibition of 12hLO activity was screened by utilizing arachidonic acid as a substrate. The extent of hydroperoxide product formation was measured by a secondary chromogenic reaction in which xylenol orange (XO, Sigma-Aldrich, cat. number 39,818-7) reacts with the ferric ions produced from the reaction between the hydroperoxide and ferrous ions. The Fe(III)-XO complex is characterized with red-shifted absorbance at 560 nm. A purified preparation of human 12hLO was supplied by Professor Ted Holman, University of California, Santa Cruz. This assay includes some confirmation and follow-up compounds for related primary screening assay AID 1452.
Assay Protocol: Buffer: 25 mM Hepes pH 7.0, 0.01% Triton X-100. […] The absorbance at 405 and 573 nm were measured using ViewLux (Perkin-Elmer) High-throughput CCD imager and absorbance protocol settings. The 573-to-405 absorbance ratio was used to compute reaction progress.

These results are taken from PubChem BioAssay AID2162 (National Center for Advancing Translational Sciences (NCATS), 2009).

Results filed as inconclusive are left out. Values without a mark were called inactive. Calls follow the shape of the dose curve; as a rule, active = well fitted inhibition curve with a large enough effect; inconclusive = small, poorly fitted or top-dose-only effect; inactive = flat fitted curve, though single readings scatter.

Sequence of Polyunsaturated fatty acid lipoxygenase ALOX12 (Homo sapiens) (P18054 whole entry, looked up): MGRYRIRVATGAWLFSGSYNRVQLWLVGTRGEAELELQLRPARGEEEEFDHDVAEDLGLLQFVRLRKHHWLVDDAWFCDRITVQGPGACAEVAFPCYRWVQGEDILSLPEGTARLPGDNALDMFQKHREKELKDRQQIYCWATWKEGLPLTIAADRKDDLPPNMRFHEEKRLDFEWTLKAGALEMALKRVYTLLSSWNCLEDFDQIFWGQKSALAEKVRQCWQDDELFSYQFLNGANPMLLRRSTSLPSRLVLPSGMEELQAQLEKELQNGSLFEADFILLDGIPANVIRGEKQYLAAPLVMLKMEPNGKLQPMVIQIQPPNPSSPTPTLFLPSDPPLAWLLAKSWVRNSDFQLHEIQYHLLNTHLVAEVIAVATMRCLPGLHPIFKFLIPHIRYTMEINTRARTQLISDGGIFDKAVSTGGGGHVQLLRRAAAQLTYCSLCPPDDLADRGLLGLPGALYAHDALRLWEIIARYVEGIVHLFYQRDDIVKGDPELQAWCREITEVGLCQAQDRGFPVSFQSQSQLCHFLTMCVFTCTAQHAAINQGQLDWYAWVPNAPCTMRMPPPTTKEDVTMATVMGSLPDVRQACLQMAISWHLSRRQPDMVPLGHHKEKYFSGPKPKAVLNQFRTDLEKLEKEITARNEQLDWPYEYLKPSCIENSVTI

Consider `CCC(C)C(=O)c1c(O)c(C)c2oc3c(C)c(O)c(C(=O)C(C)CC)c(O)c3c2c1O` (stereo unspecified), for which the activity change, negative = inhibition was -25.9%.
